Screen size: about 390,000 compounds; about 4,000 (1%) were called active. About 4% were inconclusive and are not listed. This excerpt belongs to a sample that is enriched for actives. Unmarked numbers belong to inactive results. Calls come from the whole dose curve; as a rule, active = well fitted inhibition curve with a large enough effect; inconclusive = small, poorly fitted or top-dose-only effect; inactive = no such curve, though single readings can be large or run the other way.
target: Thioredoxin reductase 1, cytoplasmic (Rattus norvegicus) (UniProt O89049); test: qHTS Assay for Inhibitors of Mammalian Selenoprotein Thioredoxin Reductase 1 (TrxR1): qHTS; details: recombinant rTrxR1, NADPH fluorescence consumption, selenite substrate; series mostly up to 114 µM; activity change, negative = inhibition: at the top concentration; note: nearly all actives have a fitted effect of over 65% in size
Sequence (O89049 whole entry, looked up): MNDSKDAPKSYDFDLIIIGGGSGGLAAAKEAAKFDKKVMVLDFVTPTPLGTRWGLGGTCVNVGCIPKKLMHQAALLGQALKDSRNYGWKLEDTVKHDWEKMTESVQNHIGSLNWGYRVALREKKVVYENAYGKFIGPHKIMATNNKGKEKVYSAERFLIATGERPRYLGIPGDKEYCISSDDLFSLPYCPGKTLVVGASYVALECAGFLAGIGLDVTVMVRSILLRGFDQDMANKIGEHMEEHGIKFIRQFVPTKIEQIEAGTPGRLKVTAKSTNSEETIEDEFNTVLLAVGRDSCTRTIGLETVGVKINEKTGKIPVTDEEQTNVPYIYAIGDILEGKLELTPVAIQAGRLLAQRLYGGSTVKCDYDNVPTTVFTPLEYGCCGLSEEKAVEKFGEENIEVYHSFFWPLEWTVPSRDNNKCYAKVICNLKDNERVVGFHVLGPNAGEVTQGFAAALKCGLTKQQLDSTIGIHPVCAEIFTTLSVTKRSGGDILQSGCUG
How it was run: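 Rat TrxR1 (90 nM in the dispensed reagent) was pre-reduced with 400 uM NADPH for 5 min at room temperature, then incubated with compound for 15 min. After 400 uM selenite was added, NADPH fluorescence (Ex 340/Em 450 nm) was followed for 8 min.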
% is set by controls: 0 for no effect and ±100 for the full control effect; potency is the fitted concentration of half-maximal effect.

Row | SMILES | Potency | activity change, negative = inhibition
1 | CC(C)(C)n1nnnc1C(c1ccc(Cl)cc1)N1CCSCC1 (stereo not given) | – | 13.3%
2 | Cc1ccc(NC(=O)c2nc(S(=O)(=O)Cc3cccc(C)c3)ncc2Cl)cc1 | 1.78 µM (active) | –
3 | C=CCSc1nnc(N2C(=O)C(O)=C(C(=O)c3ccco3)C2c2ccc(F)cc2)s1 (stereo not given) | 28.2 µM (active) | –
4 | CN(C)c1ccc(/C=N\Nc2ccc([N+](=O)[O-])cc2[N+](=O)[O-])cc1Cl | – | 26.5% [at 0.0914 µM]
5 | O=C(O)C1=C/C(=C/C=[N+]2c3cc(O)c(O[C@H]4OC(CO)[C@@H](O)[C@@H](O)[C@@H]4O)cc3C[C@@H]2C(=O)[O-])C[C@H](C(=O)O)N1 (stereo not given in full) | – | -0.117%
6 | CN(Cc1ccccc1)c1ccc(/C=C/c2ccnc3ccccc23)cc1 | – | 0.744%
7 | COc1ccccc1NC(=O)CSc1nnc(-c2ccoc2C)n1CCc1ccccc1 | – | -4.19%
8 | O=[N+]([O-])c1cc(-c2nc(-c3ccccc3)no2)ccc1NCc1ccco1 | – | 17.5%
9 | Clc1ccccc1CSc1nnc(-c2ccco2)c(-c2ccco2)n1 | 5.01 µM (active) | –
10 | Cc1ccc(-c2nc(CS(=O)CC(=O)N3CCN(c4ncccn4)CC3)c(C)o2)cc1 (stereo not given) | 10 µM (active) | –
11 | Oc1c(C(c2ccc(F)cc2)N2CCN(Cc3ccccc3)CC2)sc2nc(-c3ccco3)nn12 (stereo not given) | – | 4.01% [at 57.1 µM]
12 | COC(=O)c1cc(NC(=O)CCc2c(C)nc3c4c(C)cc(C)nc4nn3c2C)cc(C(=O)OC)c1 | – | 11.9%
13 | C=CCN1C(=O)C(O)(CC(=O)c2ccccn2)c2ccccc21 (stereo not given) | – | -1.4% [at 57.1 µM]
14 | Cc1ccc(C)c(Nc2nnc(-c3ccc(C)c(S(=O)(=O)N4CCCCC4)c3)c3ccccc23)c1 | – | 7.25%
15 | COc1ccc2cc(-c3[nH]ncc3CNCCn3nc(C)cc3C)ccc2c1 | – | 28.7%
16 | O=C(Nc1cccc(-c2nc3ccccc3o2)c1)c1cccc(Br)c1 | – | 18.4% [at 57.1 µM]
17 | OCC(O)C(O)C(O)C(O)C=Nc1ccc(/C=C/c2ccnc3ccccc23)cc1 (stereo not given) | – | 18.2%
18 | CCCCC(CCCC)c1ccc(C=Nc2ccc(/C=C/c3ccnc4ccccc34)cc2)cc1 | – | -17.9%
19 | Cc1cc(N2CCN(c3cccc(C(F)(F)F)c3)CC2)n2nc(-c3ccccc3)nc2n1 | – | -7.51%
20 | CN(C)c1nc(N)nc(CSc2ccccn2)n1 | inactive | –
21 | CCOC(=O)c1ccc(NC(=O)C2CC(=O)N(c3ccc(C(C)C)cc3)C2)cc1 (stereo not given) | – | 10.9%
22 | CCOC(=O)N1CCN(c2cc(C)c([N+](=O)[O-])cc2F)CC1 | – | 9.84% [at 57.1 µM]
23 | Cc1ccc(-c2nc(CS(=O)(=O)CC(=O)NCc3ccccc3Cl)c(C)o2)cc1 | – | -6.56%
24 | CCOC(=O)c1ccccc1NC(=O)c1nn(-c2ccc(OC)c(Cl)c2)c(=O)c2c1c1ccccc1n2C | – | 15.4%
25 | CCC(C)N(c1ccc(/C=C/c2ccnc3ccccc23)cc1)C(C)CC (stereo not given) | – | -11.6%

Row | SMILES | Potency | activity change, negative = inhibition
26 | CC(C)CNC(=S)NC(=O)c1ccc(Cl)cc1 | 14.1 µM (active) | –
27 | CCOC(=O)c1c(-c2ccc(C)cc2C)csc1NC(=O)CSc1nnnn1C | – | -2.88%
28 | COc1ccccc1-n1c(=S)[nH]c2c(sc(=S)n2-c2ccc(C)cc2C)c1=O | – | 3.35%
29 | CC1CCN(C(=O)c2ccc(S(=O)(=O)Cc3cc(F)ccc3F)c([N+](=O)[O-])c2)CC1 | 10 µM (active) | –
30 | Cc1cc(C)c2c(NC(=O)C3CC3)nn(C)c2n1 | – | 39%
31 | CCOC(=O)c1c(NC(=O)c2cc(CC)on2)sc(C(C)=O)c1C | – | 1.81%
32 | COc1ccc(/C=C/C(=O)c2cc(Br)ccc(=O)c2O)cc1 | 35.5 µM (active) | –
33 | Cc1ccc2nc(CNC(=O)c3ccccc3)[nH]c2c1 | – | 14.3%
34 | c1ccc(C2CNCc3c2ccc2ccccc32)cc1 (stereo not given) | 79.4 µM (active) | –
35 | COc1ccccc1C(=O)N/C(=C/c1ccco1)C(=O)Nc1ccc(C(=O)O)cc1 | – | -32.6%
36 | COc1ccc(S(=O)(=O)NCC(c2ccc(N(C)C)cc2)N2CCCC2)cc1 (stereo not given) | – | 11.6% [at 57.1 µM]
37 | COc1cc2nc(C#Cc3nc4cc(OC)c(OC)cc4[nH]3)[nH]c2cc1OC | – | 86.5%
38 | COc1cccc(OCCn2c(-c3ccc(Br)cc3)nc3ccccc3c2=O)c1 | – | 19.9%
39 | N#C/C=C(/c1ccc(F)cc1)N1CCOCC1 | – | 12.6%
40 | COc1cc(OC)c(/C=C/c2ccnc3ccccc23)c(OC)c1 | – | -0.654%
41 | COc1ccccc1NC(=O)COC(=O)COc1ccccc1F | – | -14.5%
42 | COc1ccc(-c2cc(-c3nc(-c4cc(OC)c(OC)c(OC)c4)no3)[nH]n2)c(OC)c1 | – | 16.3% [at 57.1 µM]
43 | Cc1cc(Nc2cc(N3CCN(C)CC3)nc(Sc3ccc(NC(=O)C4CC4)cc3)n2)n[nH]1 | – | -3.3% [at 57.1 µM]
44 | C=C(C)C(=O)O[C@H]1C/C(C)=C\C(=O)/C=C(\C)[C@H](O)[C@@H]2OC(=O)C(=C)[C@@H]21 | 39.8 µM (active) | –
45 | Cn1cc(S(=O)(=O)N2CCCCCC2)cc1C(=O)N1CCN(c2ccc(F)cc2)CC1 | – | 1.38% [at 57.1 µM]
46 | O=C(COC(=O)[C@H](Cc1ccccc1)NC(=O)c1cccs1)Nc1cc(F)ccc1F | – | -9.98%
47 | O=C(NCc1ccco1)c1ccc(NS(=O)(=O)c2cccc([N+](=O)[O-])c2)cc1 | – | -1.92%
48 | Cc1cccc(-n2ncc(C(=O)N3CCC(C)CC3)c2C2CCN(C(=O)OC(C)(C)C)CC2)c1 | – | 29.8%
49 | COc1ccc(S(=O)(=O)Nc2cccc3cccnc23)c(N)c1 | – | 10.7%
50 | Cc1ccccc1-c1nc(CS(=O)(=O)CC(=O)N2CCc3ccccc3C2)c(C)o1 | 7.94 µM (active) | –

Row | SMILES | Potency | activity change, negative = inhibition
51 | CNC(=O)c1ccc(-c2nc(CN3CCc4ccccc43)c(C)o2)cc1 | – | 13.2% [at 57.1 µM]
52 | COc1ccc(/C=C/c2ccccn2)cc1OC | – | 8.3%
53 | CC1CCCN(c2cc3c(cc2F)c(=O)c(S(=O)(=O)c2cccc(Cl)c2)cn3Cc2ccccc2)C1 (stereo not given) | – | 20.8%
54 | OC[C@H]1O[C@@H](n2cnc3c(N[C@H]4CC5CCC4C5)ncnc32)[C@H](O)[C@@H]1O (stereo not given in full) | – | 5.49%
55 | COc1cc(-n2c(C)nc3cc(C(=O)NCc4ccco4)ccc32)cc(OC)c1OC | – | -16.2%
56 | Cc1cccc(N2CCN(C(=O)CCn3c(=O)c4cccn4c4cccnc43)CC2C)c1 (stereo not given) | – | 7.19%
57 | S=c1[nH]c(=S)c2n[nH]nc2[nH]1 | 15.8 µM (active) | –
58 | COc1cc2[nH]c(C)c(CCN3CCN(c4ccccc4)CC3)c2cc1OC | – | -33.1%
59 | O=C(NCCN1CCN(C(=O)c2cccc([N+](=O)[O-])c2)CC1)C(=O)NCc1ccc(Cl)cc1 | – | -14.4%
60 | Cc1ccc(-n2ncc3c(N4CCC(C(N)=O)CC4)ncnc32)cc1 | – | 10.5% [at 57.1 µM]
61 | CC(=O)Nc1ccc(S(=O)(=O)N2N=NC3C2C2CC4C3(CN(C(=O)OC(C)(C)C)S4(=O)=O)O2)cc1 (stereo not given) | – | -0.673%
62 | Cc1csc(NC(=O)C2CCN(S(=O)(=O)c3ccccc3)CC2)n1 | – | 0.443%
63 | Cc1csc(NC(=S)Nc2cccc(Cl)c2)n1 | 14.1 µM (active) | –
64 | CCn1c(CNC(=O)c2ccco2)nnc1SCC(=O)Nc1cccc(F)c1 | – | 27.1%
65 | COc1cccc(CNC(=O)Cn2c(=O)c3cccn3c3ccc(F)cc32)c1OC | – | 17.7%
66 | COc1cc(NC(=O)CN2CCN(S(=O)(=O)c3ccc(Br)cc3)CC2)cc(OC)c1 | – | 11.8%
67 | CCc1nn(CC(=O)Nc2cccc(C)c2C)c(=O)c2cc3sccc3n12 | – | 12.2%
68 | CC1=C(C)CC2C(=O)N(c3cccc4ccccc34)C(=O)C2C1 (stereo not given) | 14.1 µM (active) | –
69 | COc1ccc(C(=O)COC(=O)CNC(=O)c2cccs2)cc1Br | – | 8.81%
70 | Cc1ccc(NC(=O)CSc2nc3ccccc3c3nc(CCn4cncc4C)nn23)cc1F | – | 11.5% [at 57.1 µM]
71 | CCOC(=O)c1cc2c(=O)n3ccccc3nc2n(CC2CCCO2)c1=NC(=O)c1ccc(C(C)(C)C)cc1 (stereo not given) | – | 6.69%
72 | Cn1c(SCC(=O)N2CCCC2)nnc1-c1cccs1 | – | -0.504%
73 | Fc1cc(Br)ccc1NC(=S)Nc1cccnc1 | 50.1 µM (active) | –
74 | Cc1cc(C)nc(NNC2=CC(=O)CC(C)(C)C2)n1 | 14.1 µM (active) | –
75 | CCC(Sc1nc2n[nH]c(C)c2c(=N)n1-c1ccccc1Cl)C(=O)N(CC)CC (stereo not given) | – | -4.73% [at 57.1 µM]

Row | SMILES | Potency | activity change, negative = inhibition
76 | Cc1ccccc1-n1nc(C)c2c1N=C1C(Cl)=CC(Cl)=CN1C2c1ccc(C(=O)O)cc1 (stereo not given) | 12.6 µM (active) | –
77 | COc1cccc(C(=O)NC2=NC(c3ccc(N(C)C)cc3)CC(=O)N2)c1 (stereo not given) | – | 15%
78 | CSc1oc(-c2cccs2)nc1S(=O)(=O)c1ccc(Br)cc1 | – | 12.6%
79 | Cc1nnc(SCCCCSc2nnc(C)c(=O)[nH]2)[nH]c1=O | – | 12.5% [at 11.4 µM]
80 | CC(C)c1ccc(C2C(C(=O)c3ccco3)=C(O)C(=O)N2CC2CCCO2)cc1 (stereo not given) | – | -3.52%
81 | O=C(Nc1ccccc1Cl)N1CCC(CN2CCCC2)CC1 | – | -6.79%
82 | CCOC(=O)c1c(NC(=O)c2ccc(S(=O)(=O)N3CCCC(C)C3)cc2)sc2c1CCN(C(C)C)C2 (stereo not given) | – | 12.5% [at 57.1 µM]
83 | Cc1cccc(C(=O)O)c1[N+](=O)[O-] | – | 23.2%
84 | COc1ccc(C(F)(F)F)cc1NC(=O)c1sc2nc(-c3cccs3)ccc2c1N | – | 20.9%
85 | O=C(CCn1nnc2ccccc21)OCC(=O)c1ccc([N+](=O)[O-])cc1 | – | 25.8%
86 | O=C(Nc1ccccc1)c1ccccc1OCc1ccccc1 | – | 17.6%
87 | O=C1COc2ccc(-c3csc(-c4ccc(Cl)cc4)n3)cc2N1 | – | 4.52%
88 | Oc1ccc(CNc2ccccc2O)cc1 | 7.94 µM (active) | –
89 | COC(=O)c1ccc(NC(=O)CCc2c(C)nn(-c3ccc(N4CCCC4)nn3)c2C)cc1 | – | 2.08% [at 57.1 µM]
90 | c1ccc(CSc2nnc(-c3ccco3)c(-c3ccco3)n2)cc1 | 2.51 µM (active) | –
91 | COc1ccc(-c2nc(SCC(=O)N3CCCCC3C)n[nH]2)cc1 (stereo not given) | – | 8.31% [at 57.1 µM]
92 | Cc1nnc(N2CCCC(C(=O)NCCN(C)C)C2)c2nn(-c3ccccc3)c(C)c12 (stereo not given) | inactive | –
93 | COc1ccc(-c2nc3c(c(SCC(=O)Nc4ccc(C(=O)O)cc4)n2)Cc2ccccc2O3)cc1 | – | 14.2%
94 | O=C(CC(n1cncn1)C(Cl)(Cl)Cl)c1ccc([N+](=O)[O-])cc1 (stereo not given) | 3.55 µM (active) | –
95 | NNc1cccc(C=Cc2ccccc2)cc1=O | 17.8 µM (active) | –
96 | O=C(CCN1CCc2ccccc2C(O)(c2ccccc2)C1)c1ccc2c(c1)OCCO2 (stereo not given) | 0.708 µM (active) | –
97 | CCCN(CCC)c1c([N+](=O)[O-])c(=O)oc2ccccc12 | – | -6.64% [at 57.1 µM]
98 | CSc1n[nH]c(-c2ccco2)n1 | – | 11.5%
99 | CN(C)c1ccc(/C=C/C=C/c2ccnc3ccccc23)cc1 | – | -12.8%
100 | Cn1c(=O)c(Sc2ccc(Cl)cc2)c(O)c2ccccc21 | – | 7.28% [at 57.1 µM]
